Some test systems named below: SR leukemia; RPMI-8226 leukemia; OVCAR-8 ovarian; OVCAR-5 ovarian; SK-OV-3 ovarian; IGROV1 ovarian; OVCAR-3 ovarian; HS 578T breast; NCI/ADR-RES ovarian; T-47D breast; BT-549 breast; MDA-MB-435 melanoma; SW-620 colon; MCF7 breast; HCT-116 colon; HCC-2998 colon; KM12 colon; OVCAR-4 ovarian.
Common to all, as to experiment: NCI-60 one-dose screen, 48 h (100 = growth as untreated, 0 = no growth, -100 = all killed)
What all share (conditions): 10 µM unless noted

These results are taken from PubChem BioAssay (NCI).

Compounds without any hit were thinned out: in the full panel of roughly 83,000, 20% have a hit.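 Cells were grown in 96-well plates and exposed to the test compound at a single concentration for 48 hours; results are reported as percent growth, with values below 10 considered active.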 A number with no mark means an inactive call. Activity calls are given as the source filed them.

For the molecule `O=C(c1ccc(-c2nc(CSc3nc4ccccc4s3)no2)cc1)N1CCSCC1`, the growth was 43% in the assay on SR leukemia; 47.2% in the assay with RPMI-8226 leukemia; 43% in the assay with OVCAR-8 ovarian; 117% in the assay with OVCAR-5 ovarian; 72.6% in the assay on SK-OV-3 ovarian; 77.6% in the assay with IGROV1 ovarian. Besides, the growth was 78.8% in the assay with OVCAR-3 ovarian; 106% in the assay with HS 578T breast; 52.7% with NCI/ADR-RES ovarian; 11.1% with T-47D breast; 67.7% in the assay on BT-549 breast; 70.6% with MDA-MB-435 melanoma. Moreover, the growth in the assay with SW-620 colon is 82.4%; in the assay with MCF7 breast, 72.5%; in the assay on HCT-116 colon it was 49.8%; with HCC-2998 colon, 94.9%; in the assay with KM12 colon, 57.7%.

Consider `CC(C)c1ccc(NC(=O)Nc2ccc(NC(=O)CCCC(=O)NOCc3ccccc3)cc2)cc1`, for which the growth in the assay with SR leukemia was 73.4%; in the assay on RPMI-8226 leukemia it was 91.1%; in the assay with OVCAR-8 ovarian, 96.7%; in the assay on OVCAR-5 ovarian, 89.2%; with OVCAR-4 ovarian, 89.2%; with SK-OV-3 ovarian it was 97.4%. Besides, the growth with OVCAR-3 ovarian is 94%; in the assay on HS 578T breast it was 85.7%; in the assay with NCI/ADR-RES ovarian, 99.1%; in the assay with T-47D breast, 59.3%; with BT-549 breast, 106%; in the assay on MDA-MB-435 melanoma, 89.1%. In addition, the growth was 107% in the assay on SW-620 colon, 93.4% in the assay on HCT-116 colon, 66% in the assay on HCC-2998 colon and 94.4% with KM12 colon.

Turning to `C=CC(=O)NCc1ccc(Nc2nccc(-c3ccc(N4CCCC4)c(C#N)c3)n2)cc1`, the growth is 5.13% (active) in the assay with SR leukemia; 46.7% with RPMI-8226 leukemia; 30.8% with OVCAR-8 ovarian; 75.3% in the assay on OVCAR-5 ovarian; 29.6% in the assay on SK-OV-3 ovarian; 25.2% in the assay with IGROV1 ovarian. Moreover, the growth in the assay on OVCAR-3 ovarian is 33.4%; in the assay on HS 578T breast, 25.4%; in the assay with NCI/ADR-RES ovarian it was 34.4%; in the assay on T-47D breast, 71%; with BT-549 breast it was -10.3% (active); with MDA-MB-435 melanoma, 10.1%. Also, the growth is 43.9% in the assay with SW-620 colon, 22.2% in the assay on HCT-116 colon, 71.3% in the assay with HCC-2998 colon and 35.2% with KM12 colon.

In the case of `C=C1C(=O)O[C@H]2[C@H]1CC/C(COC(=O)N[C@H]1C[C@H](O[C@H]3C[C@](O)(C(=O)CO)Cc4c(O)c5c(c(O)c43)C(=O)c3c(OC)cccc3C5=O)O[C@@H](C)[C@H]1O)=C\CC[C@@]1(C)O[C@@H]21`, the growth in the assay on SR leukemia was 5.44% (active); with RPMI-8226 leukemia it was -24.2% (active); with OVCAR-8 ovarian, 66%; with OVCAR-5 ovarian, 96.4%; in the assay with SK-OV-3 ovarian, 107%; with IGROV1 ovarian it was 56.7%. The growth was -8.47% (active) in the assay on OVCAR-3 ovarian; 73% in the assay with HS 578T breast; 100% in the assay on NCI/ADR-RES ovarian; 29.7% in the assay on T-47D breast; 22.7% in the assay on BT-549 breast; 66% in the assay with MDA-MB-435 melanoma. Besides, the growth with SW-620 colon was 1.42% (active); in the assay with MCF7 breast, 12.1%; in the assay with HCT-116 colon, 7.69% (active); with HCC-2998 colon, 99.3%; in the assay on KM12 colon it was 90.1%.

`CN(C)CC(=O)Nc1ccc2ncnc(Nc3ccc(Oc4cccc(C(F)(F)F)c4)c(Cl)c3)c2c1`: the growth in the assay with SR leukemia was -1.46% (active); with RPMI-8226 leukemia, 31.2%; in the assay with OVCAR-8 ovarian, 55.5%; with OVCAR-5 ovarian, 82.6%; in the assay on SK-OV-3 ovarian, 19.7%; with IGROV1 ovarian, 8.24% (active). Moreover, the growth in the assay with OVCAR-3 ovarian was 42.5%; with HS 578T breast it was 79.1%; in the assay with NCI/ADR-RES ovarian, 54.3%; with T-47D breast, 48.6%; in the assay with BT-549 breast, 77.5%; with MDA-MB-435 melanoma it was 61%. Also, the growth in the assay with SW-620 colon was 64.6%; with MCF7 breast, 41.6%; in the assay with HCT-116 colon, 44.1%; with HCC-2998 colon, 23.7%; with KM12 colon it was 55.5%.

For the molecule `CCc1n(Cc2ccc3ccccc3c2)cc[n+]1Cc1ccc2ccccc2c1`, the growth in the assay with SR leukemia was -28% (active); in the assay with RPMI-8226 leukemia it was -23.1% (active); in the assay with OVCAR-8 ovarian it was -4.85% (active); with OVCAR-5 ovarian it was 8.92% (active); with SK-OV-3 ovarian, 9.89% (active); in the assay on IGROV1 ovarian, -21.7% (active). Besides, the growth is -16.3% (active) in the assay on OVCAR-3 ovarian; 4.38% (active) with HS 578T breast; 92.5% in the assay with NCI/ADR-RES ovarian; -10.2% (active) in the assay with T-47D breast; -2.05% (active) with BT-549 breast; -22.1% (active) in the assay with MDA-MB-435 melanoma. Moreover, the growth in the assay on SW-620 colon is 16%; in the assay with MCF7 breast, 2.44% (active); with HCT-116 colon it was 4.69% (active); in the assay with HCC-2998 colon, -6.82% (active); with KM12 colon it was -52.2% (active).

In the case of `Cc1ccc(-n2c(=S)[nH]c3sc4c(c3c2=O)CCC(=O)C4)cc1`, the growth with SR leukemia is 28.5%; in the assay with RPMI-8226 leukemia it was 22.7%; with OVCAR-8 ovarian it was 50.2%; with OVCAR-5 ovarian, 87.4%; in the assay with SK-OV-3 ovarian it was 91.6%; with OVCAR-3 ovarian it was 4.02% (active). Also, the growth in the assay on HS 578T breast was 34.3%; with NCI/ADR-RES ovarian, 27.1%; in the assay on T-47D breast, 42.4%; with BT-549 breast, 59.9%; in the assay with MDA-MB-435 melanoma it was -33.3% (active); in the assay with SW-620 colon, 17.8%. Further, the growth was 14.7% in the assay with MCF7 breast, 36.2% in the assay with HCT-116 colon, 80.8% in the assay with HCC-2998 colon and 41.7% with KM12 colon.

On to `CCc1ccc(Oc2cn[nH]c2-c2ccc(OCCc3ccc(F)cc3)cc2O)cc1`, for which the growth with SR leukemia is 101%; with RPMI-8226 leukemia it was 81%; in the assay with OVCAR-8 ovarian, 101%; in the assay with OVCAR-5 ovarian, 90.6%; with SK-OV-3 ovarian, 102%; with IGROV1 ovarian, 97.3%. For the same molecule, the growth in the assay with OVCAR-3 ovarian is 89.4%; in the assay with HS 578T breast, 93.1%; in the assay with NCI/ADR-RES ovarian it was 89.2%; in the assay with T-47D breast, 34.5%; in the assay with BT-549 breast, 107%; in the assay with MDA-MB-435 melanoma, 91.6%. For the same molecule, the growth was 94.1% with SW-620 colon; 85.3% in the assay with MCF7 breast; 71.9% with HCT-116 colon; 98.5% with HCC-2998 colon; 84.8% in the assay on KM12 colon.
